# About 330 (0.097%) of roughly 340,000 compounds were called active. The sample holds actives, similar compounds and a random draw of the others, so the mix is not that of the screen. A number with no mark means an inactive call.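 How the source made its calls: active means mean replicate inhibition of at least 30% and at least 1% of replicates passing that level; inconclusive means only one of the two criteria is met; inactive means neither criterion is met.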
# Tested on: Voltage-dependent L-type calcium channel subunit alpha-1D (CaV1.3) ICDI/IQ interaction
# Experiment: Primary screen for inhibitors of IQ motif and Ca2+-dependent inactivation inhibitor domain binding in CACNA1D, Förster resonance energy transfer in living cells, single-concentration test (AID 743397);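 further: 0% = median of the neutral control wells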
# Details: HEK cells, CFP/YFP FRET ICDI-IQ, plate reader, 10 min; at 12.3 µM; stronger effect = higher value; percent FRET-ratio fall versus neutral wells
row,SMILES,inhibition [%]
1,CCOC(=O)c1ccc(-c2ccc3ncnc(N(C)Cc4sccc4C)c3c2)o1,-9.32
2,CC(C)C[C@H](NC(=O)CC1CCCC1)C(=O)N1CCC[C@H]1C(=O)NCc1ccccc1,-8.63
3,CC1CCCN(c2cccc3c2S(=O)(=O)N(Cc2ccc(F)cc2)[C@@H](C)[C@H](c2ccccc2)O3)C1 (stereo not given in full),-4.9
4,CN(C)CCOc1ccc(Cl)cc1C(C)(C)C,3.19
5,CCCCOCCCNC(=O)C[C@@H]1C[C@@]2(C(=O)OC)CCCCC=C2N(CCC2=CCCCC2)C1=O,-3.67
6,O=C(NCc1ccccc1)[C@H]1CCCN1C(=O)[C@H]1CCCN1C(=O)c1cc(F)cc(F)c1,-8.46
7,CC(=O)C1=C(C)N(Cc2ccc(Cl)cc2)C(=S)NC1c1ccc(F)cc1 (stereo not given),-2.53
8,COCCCNC(=O)C[C@H]1C[C@@]2(C(=O)OC)C(=C[C@H](C(C)(C)C)O[C@@H]2C)N(Cc2ccc3c(c2)OCO3)C1=O,-3.83
9,C[C@@H]1ON(C)[C@H]2C[C@H]3c4cc(N5CCOCC5)ccc4CCN3C[C@@H]12,-4.48
10,C[C@@H](CN1C2=NC[C@@H](Cc3ccccc3)N2C[C@H]1Cc1ccc(O)cc1)NC(=O)CCC1CCCCC1,-5.25
11,CSc1ccc(Oc2cccc3c2S(=O)(=O)N([C@H](C)c2ccccc2)C[C@@H](COCc2ccccc2)O3)cc1C,-9.54
12,COC(=O)[C@]12C[C@H](CC(=O)NCc3ccc(C)o3)C(=O)N(CCC3=CCCCC3)C1=C[C@H](C(C)(C)C)O[C@@H]2C,-11.3
13,Nc1ncnc2c1ncn2[C@@H]1O[C@H](C(=O)N[C@@H](CCc2ccccc2)C(=O)N2CCCN(Cc3cccs3)CC2)[C@@H](O)[C@H]1O,-9.97
14,CCOC(=O)C1CSCCS(=O)(=O)N1Cc1ccc(Cl)cc1 (stereo not given),-4.73
15,Cc1cc(OC(=O)NCCc2ccc(F)cc2)ccc1F,-6.4
16,COC(=O)[C@]12C[C@H](CC(=O)NCc3ccccc3)C(=O)N(CCC3=CCCCC3)C1=C[C@H](C(C)(C)C)O[C@@H]2C,-8.62
17,CC(=O)C1=C(C)N(Cc2ccccc2)C(=S)NC1c1cccc(Br)c1 (stereo not given),-5.09
18,COc1ccccc1CCn1cnc(-c2ccccc2)c1C(C)C,-7.51
19,CC(=O)N1C[C@@H](CO)[C@@H](N(C)C(=O)C(C)(C)C)C[C@H]1c1ccccc1Br,-3.95
20,COC(=O)C1=C(C)N(Cc2ccccc2C(F)(F)F)C(=NCc2ccc(OC)cc2)NC1c1cccc(C(F)(F)F)c1 (stereo not given),-9.27

# Source: PubChem BioAssay AID743397 (Broad Institute, 2014)
